# Reference: PubChem BioAssay (NCI)
# Compounds without any hit were thinned out: in the full panel of roughly 83,000, 20% have a hit.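 Treatment: one concentration, 48 hours, 96-well format. Scoring: percent growth, with anything below 10 considered active.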 Values without a mark were called inactive. Activity calls are given as the source filed them.
# What was measured:
# Experiment in all cases: NCI-60 one-dose screen, 48 h (100 = growth as untreated, 0 = no growth, -100 = all killed)
# DU-145 prostate = settings: 10 µM unless noted
# K-562 leukemia = settings: 10 µM unless noted
# MALME-3M melanoma = settings: 10 µM unless noted
# MDA-MB-231 breast = settings: 10 µM unless noted
# RXF 393 renal = settings: 10 µM unless noted
# SF-268 CNS = settings: 10 µM unless noted
# SF-539 CNS = settings: 10 µM unless noted
# UACC-257 melanoma = settings: 10 µM unless noted
# M14 melanoma = settings: 10 µM unless noted
# HCT-15 colon = settings: 10 µM unless noted
# HT29 colon = settings: 10 µM unless noted
# SNB-75 CNS = settings: 10 µM unless noted
# SNB-19 CNS = settings: 10 µM unless noted
# U251 CNS = settings: 10 µM unless noted
# PC-3 prostate = settings: 10 µM unless noted
# SK-MEL-5 melanoma = settings: 10 µM unless noted
# UACC-62 melanoma = settings: 10 µM unless noted
# LOX IMVI melanoma = settings: 10 µM
# SK-MEL-28 melanoma = settings: 10 µM unless noted
# SF-295 CNS = settings: 10 µM unless noted
SMILES,growth (DU-145 prostate),growth (K-562 leukemia),growth (MALME-3M melanoma),growth (MDA-MB-231 breast),growth (RXF 393 renal),growth (SF-268 CNS),growth (SF-539 CNS),growth (UACC-257 melanoma),growth (M14 melanoma),growth (HCT-15 colon),growth (HT29 colon),growth (SNB-75 CNS),growth (SNB-19 CNS),growth (U251 CNS),growth (PC-3 prostate),growth (SK-MEL-5 melanoma),growth (UACC-62 melanoma),growth (LOX IMVI melanoma),growth (SK-MEL-28 melanoma),growth (SF-295 CNS)
O=[N+]([O-])c1cc(-c2ccccc2)c(O)c([N+](=O)[O-])c1,107%,68.9%,120%,71.3%,99.1%,79%,84.7%,94.9%,101%,79.4%,92.4%,74.3%,68.2%,84.2%,78.3%,29.2%,32%,82.9%,66.2%,–
Cc1cc(C)c(C#N)c(Sc2nc(C)c([N+](=O)[O-])c(C)c2C#N)n1,41.7%,14.5%,36.1%,91.4%,55.2%,81.6%,49.5%,–,54.2%,58.8%,35.8%,66%,98.4%,–,77.1%,86.5%,66.8%,1.66% (active),78.7%,84.1%
Cc1cc(=O)oc2cc(O)cc(O)c12,103%,102%,90%,89.8%,114%,97.7%,92.4%,–,102%,108%,107%,98.2%,104%,107%,100%,99.5%,102%,97.9%,101%,103%
CC1=CC(=O)C=CC1(C)C(Cl)(Cl)Cl (stereo not drawn),124%,107%,91.2%,92.2%,115%,107%,–,69.8%,97.8%,97.3%,83.1%,109%,92%,83.1%,92.9%,103%,95.7%,93%,102%,102%
Cn1ccc(=Nc2ccc(NC(=O)c3ccc(N=c4ccn(C)c5ccc([N+](=O)[O-])cc45)cc3)cc2)cc1,47%,96%,61.9%,56.6%,-0.0973% (active),37.1%,–,86.9%,76.8%,98.2%,73%,-9.29% (active),-5.19% (active),-17.5% (active),44%,89.8%,70.1%,56.2%,87.3%,105%
N=C1C=C(N)C(=O)c2ccccc21,-99.5% (active),-4.96% (active),-83.7% (active),-12.5% (active),-97.1% (active),-68.4% (active),-95.8% (active),-77.2% (active),-86.5% (active),-74.6% (active),-38.8% (active),-99.1% (active),-98.7% (active),-72.1% (active),-7.01% (active),-96% (active),-95.8% (active),-100% (active),-96.5% (active),–
CC12CCC(O)CC1=CCC1C2CCC2(C)C3=NN=CC3CC12 (stereo not drawn),122%,61.1%,98%,103%,102%,105%,106%,103%,99.7%,95.1%,99%,93.7%,103%,101%,103%,96.4%,92.5%,100%,103%,–
CC(C)=C1C=C2CC[C@@H]3[C@](C)(CCC[C@@]3(C)C(=O)O)[C@H]2CC1,105%,84.3%,91.3%,99.6%,112%,97%,97.5%,–,–,98%,108%,93.4%,98.1%,96.2%,97.3%,96.8%,102%,85.5%,107%,95.8%
CN1CCC(c2ccccc2)(c2ccccc2)C(=O)C1,102%,65.6%,90.7%,–,95.7%,104%,94.3%,95%,92.4%,70.2%,81.7%,58%,90.7%,91.3%,85.7%,97.7%,93.6%,–,119%,85.8%
